Reference: the supplement of paper PMC9135407
Values joined by “and” are separate entries in the source; they are usually repeats but may differ in a detail not shown here. Equal values may be shown once. Where a name gives a salt, the structure may show the parent alone. Among all 5,800 compounds or so, about 620 (11%) showed activity. The sample holds actives, similar compounds and a random draw of the others, so the mix is not that of the screen. Values without a mark were called inactive.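 The calls were made as follows: active = score above a cut-off or among the top three wells of a plate; in these data no inactive exceeds 0.85.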

System: primary human hepatic stellate cells (donor 1)
Experiment: scaled lipid accumulation score (0 = DMSO-like, 1 = nortriptyline-like); higher = stronger HSC inactivation (lipid re-accumulation), active = hit call of the paper
Settings: 48 h
[1] = library stock concentration: 10 mM
[2] = library stock concentration: 1 mM
[3] = library stock concentration: 3.33 mM
[4] = library stock concentration: 80 uM
[5] = library stock concentration: 400 uM
[6] = library stock concentration: 2 mM
[7] = library stock concentration: 6.2 mM
[8] = library stock concentration: 6.3 mM

COC(=O)c1c(C)[nH]c(C)c1C(=O)c1ccccc1Cc1ccccc1
scaled lipid accumulation score [1]: 0.13 and 0.001

CNCCCCOc1ccccc1Cc1ccccc1.Cl [Bifemelane hydrochloride]
scaled lipid accumulation score [1]: 1.41 (active)

CNCCCCOc1ccccc1Cc1ccccc1 [Bifemelane]
scaled lipid accumulation score [1]: 1.08 (active)

CCCCCCOc1ccccc1C(N)=O [Exalamide]
scaled lipid accumulation score [1]: ≤ -0.027

CCOC(=O)c1c(Cc2cccc(Cl)c2)[nH]c2c1cc(O)c1ccccc12
scaled lipid accumulation score [2]: ≤ 0

CC/C=C\C/C=C\C/C=C\CCCCCCCC(=O)NCCO [.alpha.-Linolenoyl Ethanolamide]
scaled lipid accumulation score [2]: 0.006

CCOc1nc(NC(=O)Cc2cc(OC)ccc2OC)cc(N)c1C#N [JNK Inhibitor VIII]
scaled lipid accumulation score [3]: ≤ 0

CNc1cc(OC)c(C(=O)NC2CCN(Cc3ccccc3)C2C)cc1Cl (centres undefined) [Nemonapride]
scaled lipid accumulation score [1]: 0.728

NC(=O)Nc1sc(-c2ccccc2)cc1C(N)=O [IKK-2 Inhibitor VI]
scaled lipid accumulation score [3]: ≤ 0

COc1cccc(CCc2ccccc2OCC[C@@H]2C[C@@H](O)CN2C)c1.Cl
scaled lipid accumulation score [1]: 1.18 (active)

c1ccc2c(Cc3c[nH]c4ccccc34)c[nH]c2c1 [Diidolylmethane]
scaled lipid accumulation score [2]: ≤ -0.021

OCc1c[nH]c2ccccc12 [Indole-3-carbinol]
scaled lipid accumulation score [3]: ≤ 0 | scaled lipid accumulation score [1]: ≤ 0

OC1(c2ccc(Cl)cc2)CCN(Cc2c[nH]c3ccccc23)CC1
scaled lipid accumulation score [1]: 1.17 (active)

CC[C@@H](CC[C@@H](C)[C@H]1CC[C@H]2[C@@H]3CCC4C[C@@H](O)CC[C@]4(C)[C@H]3CC[C@]12C)C(C)C (stereo partly drawn) [Beta-sistosterol]
scaled lipid accumulation score: ≤ 0

COc1cc(OC)cc(OC)c1 [1,3,5-trimethoxybenzene]
scaled lipid accumulation score [1]: ≤ 0

COc1ccc2nc3n[nH]c(C)c3c(NCCOCCO)c2c1
scaled lipid accumulation score [4]: ≤ -0.001 | scaled lipid accumulation score [5]: ≤ -0.001 | scaled lipid accumulation score [6]: ≤ -0.001 | scaled lipid accumulation score [3]: 0.203 | scaled lipid accumulation score [1]: 0.021

COc1cc(OC)cc(-c2ccc3ncc4ccc(=O)n(-c5ccc(N6CCNCC6)c(C(F)(F)F)c5)c4c3c2)c1
scaled lipid accumulation score [4]: 0.045 | scaled lipid accumulation score [5]: 0.305 | scaled lipid accumulation score [6]: 0.652 | scaled lipid accumulation score [1]: 0.426

COc1ccc(-c2ccc3ncc4c(c3c2)n(-c2ccc(N3CCNCC3)c(C(F)(F)F)c2)c(=O)n4C)cn1
scaled lipid accumulation score [4]: 0.133 | scaled lipid accumulation score [6]: 0.546 | scaled lipid accumulation score [3]: 0.237 | scaled lipid accumulation score [1]: ≤ 0 and 0.223

COc1ccc(-c2ccc3ncc4c(c3c2)n(-c2ccc(N3CCNCC3)c(C(F)(F)F)c2)c(=O)n4C)cn1.O=C(O)/C=C\C(=O)O
scaled lipid accumulation score [5]: 0.909 (active)

S=c1[nH]c(-c2ccccc2)cn1-c1ccccc1
scaled lipid accumulation score [1]: ≤ -0.07

Nc1c2c(nc3c1CCC3)CCCC2
scaled lipid accumulation score [1]: ≤ 0

CCCCCCCCCCCCCCCCOC[C@H](COP(=O)([O-])OCC[N+](C)(C)C)OC(=O)CCCCCCCC(=O)O [Azelaoyl PAF]
scaled lipid accumulation score [2]: ≤ 0

CC(CN1c2ccccc2Sc2ccccc21)N(C)C (centres undefined) [Promethazine HCl]
scaled lipid accumulation score [3]: ≤ 0 | scaled lipid accumulation score (library stock concentration: 7 mM): 0.609 | scaled lipid accumulation score [1]: 0.62

CN(C)CCCN1c2ccccc2Sc2ccccc21 [Promazine hydrochloride]
scaled lipid accumulation score: 0.365 | scaled lipid accumulation score [7]: 0.834 | scaled lipid accumulation score [1]: 0.324

CC(CN1c2ccccc2Sc2ccccc21)N(C)C (centres undefined) [Promethazine hydrochloride]
scaled lipid accumulation score: 0.571 | scaled lipid accumulation score [7]: 0.655 | scaled lipid accumulation score [1]: 0.748

CC(CN1c2ccccc2Sc2ccccc21)N(C)C (centres undefined) [Phenergan]
scaled lipid accumulation score [1]: 0.649

CN(C)CCCN1c2ccccc2Sc2ccc(Cl)cc21.Cl [Chlorpromazine HCl]
scaled lipid accumulation score [1]: 0.833 (active)

CCN(CC)C(C)CN1c2ccccc2Sc2ccccc21 (centres undefined) [Ethopropazine hydrochloride]
scaled lipid accumulation score: 0.644 | scaled lipid accumulation score (library stock concentration: 5.7 mM): 0.667 | scaled lipid accumulation score [1]: 0.301 and 0.673

CN(C)CCCN1c2ccccc2Sc2ccc(Cl)cc21
scaled lipid accumulation score [1]: 0.711

CN(C)CCCN1c2ccccc2Sc2ccc(Cl)cc21 [Chlorpromazine hydrochloride]
scaled lipid accumulation score: 0.717 | scaled lipid accumulation score [1]: 0.259

CN(C)CCCN1c2ccccc2Sc2ccccc21.Cl [Promazine hydrochloride]
scaled lipid accumulation score [1]: 0.923 (active)

CN(C)CCCN1c2ccccc2Sc2ccc(Cl)cc21 [Chlorpromazine] [listing 1 of 2 here]
scaled lipid accumulation score [1]: 0.466

CC(CN1c2ccccc2Sc2ccccc21)N(C)C.Cl (centres undefined) [Promethazine hydrochloride]
scaled lipid accumulation score [1]: 0.888 (active)

CN(C)CCCN1c2ccccc2Sc2ccc(Cl)cc21 [Chlorpromazine HCl]
scaled lipid accumulation score [3]: 0.38 | scaled lipid accumulation score [8]: 0.53

CN(C)CCCN1c2ccccc2Sc2ccc(Cl)cc21 [Chlorpromazine] [listing 2 of 2 here]
scaled lipid accumulation score [8]: 1.09 (active)

CCCCCC(O)C=CC1C(O)CC(O)C1CC=CCCCC(=O)OC (stereo not drawn) [Prostaglandin F2.alpha. methyl ester]
scaled lipid accumulation score [2]: ≤ 0

Nc1ncnc2c1nc(Br)n2[C@@H]1O[C@@H]2COP(=O)(O)O[C@H]2[C@H]1O [8-Bromo-cAMP, sodium salt]
scaled lipid accumulation score [1]: ≤ -0.006

Nc1ncnc2c1nc(Br)n2[C@@H]1O[C@@H]2COP(=O)(O)O[C@H]2[C@H]1O [8-Bromo-cAMP]
scaled lipid accumulation score (library stock concentration: 12.3 mM): 0.137

CC(NC(=O)c1ccccc1/N=C/c1c(O)ccc2ccccc12)c1ccccc1 (centres undefined) [Sirtinol]
scaled lipid accumulation score [3]: 0.008 | scaled lipid accumulation score [1]: 0.024 and ≤ -0.001

CCCCCCCCCCCCCCCCOC[C@H](COP(=O)([O-])OCC[N+](C)(C)C)OC [2-O-methyl PAF C-16]
scaled lipid accumulation score [2]: ≤ 0

CCCCC[C@H](O)/C=C/[C@H]1CC[C@H](O)[C@@H]1C/C=C\CCCC(=O)O [11-deoxy Prostaglandin F2.alpha.]
scaled lipid accumulation score [2]: ≤ 0

CCCCCCC(=O)SC[C@H](COP(=O)([O-])OCC[N+](C)(C)C)SC(=O)CCCCCC [1,2-bis(heptanoylthio) Glycerophosphocholine]
scaled lipid accumulation score [2]: ≤ 0
